These results are taken from PubChem BioAssay (NCI).

About 79,000 compounds went through this panel and 15% of them were active in at least one assay; those are over-represented in the sample as a whole. A number with no mark means an inactive call. Calls of active or inactive are those of the source. Rule as the data show it: active = growth inhibition above about 70%; inactive = the rest.

A short description of test [1]: NCI Yeast Anticancer Drug Screen. Data for the rad50 strain (AID 155).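 Also: 0% = growth of vehicle-only cultures of the same strain.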 As to conditions: S. cerevisiae rad50 strain growth inhibition, active compounds read high. In outline:
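A DNA repair-deficient yeast mutant serves as the test organism; compound-induced growth inhibition is calculated against vehicle-treated cells.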

Test [2] can be described thus: NCI Yeast Anticancer Drug Screen. Data for the mec2-1 strain (AID 157). Conditions: S. cerevisiae mec2-1 strain, active compounds read high. In outline:
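Cells of the genetically defined mec2-1 yeast strain are incubated with test compound. Inhibition of growth is calculated against vehicle-treated controls.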

Test [3] is described as follows: NCI Yeast Anticancer Drug Screen. Data for the sgs1 mgt1 strain (AID 161).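 Also: 0% = growth of cultures given vehicle only.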 Conditions: S. cerevisiae sgs1 mgt1 strain, active compounds read high. In outline: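 Mutant yeast exposed to compound; growth scored against vehicle-only wells.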
A short description of test [4]: NCI Yeast Anticancer Drug Screen. Data for the cln2 rad14 strain (AID 165).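 Also: 0% = growth equal to vehicle treated cultures.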 As to conditions: S. cerevisiae cln2 rad14 strain, active compounds read high. In outline:
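The screen exposed genetically defined yeast (cln2 rad14) to test compounds and scored growth inhibition relative to vehicle-treated controls.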

Test [5] in a line: NCI Yeast Anticancer Drug Screen. Data for the bub3 strain (AID 167). As to conditions: S. cerevisiae bub3 mutant strain, active compounds read high. In outline:
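Inhibition values come from growth of compound-treated mutant yeast normalised to vehicle-treated controls.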

Test [6] is described as follows: NCI Yeast Anticancer Drug Screen. Data for the mlh1 rad18 strain (AID 175). Conditions: S. cerevisiae mlh1 rad18 strain growth inhibition, active compounds read high. In outline: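 Compound-treated yeast growth, normalised to vehicle controls. Strain bears defined DNA repair mutations.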
Where [7] appears, read: at 5.0 µM (retest, dose inferred, filed as 0.5).
The mark [8] stands for this setting: at 50.0 µM (retest, dose inferred, filed as 5.0).

Take `Cc1cc(O)cc2c1c(=O)c1ccccc1n2C`: the growth inhibition in test [1] (setting [7]) was 15%; in test [1] (setting [8]) it was 29%; in test [1] (at 50.0 µM), 39%; in test [2] (setting [7]), 15%; in test [2] (setting [8]) it was 24%; in test [2] (at 50.0 µM), 24.5%. Moreover, the growth inhibition was 20% in test [3] (setting [7]); 17% in test [3] (setting [8]); 11.4% in test [3] (at 50.0 µM); 15% in test [4] (setting [7]); 25% in test [4] (setting [8]); 1.8% in test [4] (at 50.0 µM). Also, the growth inhibition in test [5] (setting [7]) was 18%; in test [5] (setting [8]), 25%; in test [5] (at 50.0 µM), 2.4%; in test [6] (setting [7]) it was 23%; in test [6] (setting [8]), 34%; in test [6] (at 50.0 µM), 11.6%.
As to `Cc1cc([N+](=O)[O-])ccc1NC(=O)N(C)CCOC(=O)Nc1ccccc1`, the growth inhibition in test [1] (setting [7]) is 48%; in test [1] (setting [8]), 90% (active); in test [1] (at 50.0 µM) it was 84% (active); in test [2] (setting [7]), 43%; in test [2] (setting [8]) it was 95% (active); in test [2] (at 50.0 µM), 89.2% (active). Also, the growth inhibition in test [3] (setting [7]) was 42%; in test [3] (setting [8]) it was 96% (active); in test [3] (at 50.0 µM) it was 89.5% (active); in test [4] (setting [7]), 32%; in test [4] (setting [8]) it was 97% (active); in test [4] (at 50.0 µM), 86.4% (active). Besides, the growth inhibition in test [5] (setting [7]) was 44%; in test [5] (setting [8]), 97% (active); in test [5] (at 50.0 µM), 89.3% (active); in test [6] (setting [7]), 64%; in test [6] (setting [8]), 96% (active); in test [6] (at 50.0 µM), 87.8% (active).
With `N#CC(c1c(Cl)cccc1N1CCCCC1)N1CCCCC1` (configuration not stated), the growth inhibition in test [1] (setting [7]) is 31%; in test [1] (setting [8]), 75% (active); in test [1] (at 50.0 µM), 86.9% (active); in test [2] (setting [7]) it was 34%; in test [2] (setting [8]), 78% (active); in test [2] (at 50.0 µM), 87.4% (active). In addition, the growth inhibition was 41% in test [3] (setting [7]); 85% (active) in test [3] (setting [8]); 87.6% (active) in test [3] (at 50.0 µM); 30% in test [4] (setting [7]); 61% in test [4] (setting [8]); 80.4% (active) in test [4] (at 50.0 µM). Moreover, the growth inhibition in test [5] (setting [7]) is 37%; in test [5] (setting [8]), 92% (active); in test [5] (at 50.0 µM), 91.2% (active); in test [6] (setting [7]), 46%; in test [6] (setting [8]), 84% (active); in test [6] (at 50.0 µM), 87.7% (active).
Take `O=C(C[N+]1(CCc2ccccc2)CCOCC1)c1ccc(-c2ccccc2)cc1`: the growth inhibition in test [1] (setting [7]) is 2%; in test [1] (setting [8]), 52%; in test [1] (at 50.0 µM), 79.3% (active); in test [2] (setting [7]), 19%; in test [2] (setting [8]), 71% (active); in test [2] (at 50.0 µM) it was 92.5% (active). Also, the growth inhibition in test [3] (setting [7]) is -5%; in test [3] (setting [8]) it was 93% (active); in test [3] (at 50.0 µM), 96.7% (active); in test [4] (setting [7]), -5%; in test [4] (setting [8]), 34%; in test [4] (at 50.0 µM), 98.4% (active). Besides, the growth inhibition in test [5] (setting [7]) was -2%; in test [5] (setting [8]), 66%; in test [5] (at 50.0 µM), 92.8% (active); in test [6] (setting [7]) it was 12%; in test [6] (setting [8]), 93% (active); in test [6] (at 50.0 µM) it was 98.2% (active).
As to `CS(=O)(=O)OCCN(CCOS(C)(=O)=O)c1ccc(C=Nc2cc(Cl)c(O)c(Cl)c2)c(Cl)c1`, the growth inhibition in test [1] (setting [7]) is -1%; in test [1] (setting [8]) it was 28%; in test [1] (at 50.0 µM), 46.6%; in test [2] (setting [7]), 42%; in test [2] (setting [8]), 4%; in test [2] (at 50.0 µM) it was -5%. For the same compound, the growth inhibition is -1% in test [3] (setting [7]); 32% in test [3] (setting [8]); 38.5% in test [3] (at 50.0 µM); 0% in test [4] (setting [7]); 3% in test [4] (setting [8]); -23.1% in test [4] (at 50.0 µM). Moreover, the growth inhibition is -1% in test [5] (setting [7]); -1% in test [5] (setting [8]); 1.25% in test [5] (at 50.0 µM); 9% in test [6] (setting [7]); 57% in test [6] (setting [8]); 86% (active) in test [6] (at 50.0 µM).
Regarding `CC(C)c1cc(C(=O)[O-])c(O)c(C(C)C)c1.CC(C)c1cc(C(=O)[O-])c(O)c(C(C)C)c1.CC(C)c1cc(C(=O)[O-])c(O)c(C(C)C)c1.CC(C)c1cc(C(=O)[O-])c(O)c(C(C)C)c1.CC(C)c1cc(C(=O)[O-])c(O)c(C(C)C)c1.CC(C)c1cc(C(=O)[O-])c(O)c(C(C)C)c1.[Cu+2].[Mn+2].[Mn+2]`, the growth inhibition in test [1] (setting [7]) was 40%; in test [1] (setting [8]), 63%; in test [1] (at 50.0 µM), 43.5%; in test [2] (setting [7]), 38%; in test [2] (setting [8]) it was 57%; in test [2] (at 50.0 µM), 50.5%. Also, the growth inhibition in test [3] (setting [7]) was 31%; in test [3] (setting [8]) it was 70% (active); in test [3] (at 50.0 µM) it was 44.5%; in test [4] (setting [7]), 34%; in test [4] (setting [8]) it was 53%; in test [4] (at 50.0 µM) it was 50.7%. Besides, the growth inhibition in test [5] (setting [7]) is 37%; in test [5] (setting [8]), 66%; in test [5] (at 50.0 µM) it was 55%; in test [6] (setting [7]), 39%; in test [6] (setting [8]), 66%; in test [6] (at 50.0 µM), 82.1% (active).
Take `CCSC(=S)NC(=O)c1ccccc1`: the growth inhibition is -6% in test [1] (setting [7]); 27% in test [1] (setting [8]); 60.2% in test [1] (at 50.0 µM); 1% in test [2] (setting [7]); 20% in test [2] (setting [8]); 21.4% in test [2] (at 50.0 µM). Besides, the growth inhibition in test [3] (setting [7]) was -2%; in test [3] (setting [8]), 30%; in test [3] (at 50.0 µM), 76.5% (active); in test [4] (setting [7]) it was -12%; in test [4] (setting [8]), 28%; in test [4] (at 50.0 µM), 38.1%. Besides, the growth inhibition in test [5] (setting [7]) is -7%; in test [5] (setting [8]), 44%; in test [5] (at 50.0 µM), 17.2%; in test [6] (setting [7]) it was -3%; in test [6] (setting [8]), 32%; in test [6] (at 50.0 µM) it was 36.9%.
In the case of `OCC1OC(NC(=S)NCSCCC(F)(F)C(F)(F)C(F)(F)C(F)(F)C(F)(F)C(F)(F)F)C(O)C(O)C1O` (configuration not stated), the growth inhibition in test [1] (setting [7]) is 17%; in test [1] (setting [8]) it was -21%; in test [1] (at 50.0 µM), 80.8% (active); in test [2] (setting [7]), 7%; in test [2] (setting [8]), 19%; in test [2] (at 50.0 µM), 93.5% (active). The growth inhibition is 36% in test [3] (setting [7]); 36% in test [3] (setting [8]); 93.6% (active) in test [3] (at 50.0 µM); 22% in test [4] (setting [7]); 37% in test [4] (setting [8]); 66.4% in test [4] (at 50.0 µM). Besides, the growth inhibition in test [5] (setting [7]) is 7%; in test [5] (setting [8]), -8%; in test [5] (at 50.0 µM), 95.1% (active); in test [6] (setting [7]), 22%; in test [6] (setting [8]), -3%; in test [6] (at 50.0 µM), 92.3% (active).
For the compound `Cc1cc(N2C(=O)CCSC2=S)c([N+](=O)[O-])cc1C`, the growth inhibition in test [1] (setting [7]) was 32%; in test [1] (setting [8]), 99% (active); in test [1] (at 50.0 µM) it was 99.3% (active); in test [2] (setting [7]), 7%; in test [2] (setting [8]) it was 99% (active); in test [2] (at 50.0 µM), 99.6% (active). The growth inhibition in test [3] (setting [7]) is 60%; in test [3] (setting [8]) it was 99% (active); in test [3] (at 50.0 µM), 99.5% (active); in test [4] (setting [7]) it was -5%; in test [4] (setting [8]) it was 98% (active); in test [4] (at 50.0 µM) it was 98.5% (active). The growth inhibition in test [5] (setting [7]) is 14%; in test [5] (setting [8]), 99% (active); in test [5] (at 50.0 µM), 99.5% (active); in test [6] (setting [7]), 65%; in test [6] (setting [8]) it was 99% (active); in test [6] (at 50.0 µM) it was 99.4% (active).
